Measurements: PubChem BioAssay (NCATS)
Records with an inconclusive call do not appear. Entries that show only a call come without a potency. Unmarked numbers belong to inactive results. Calls of active or inactive are those of the source. Calls follow the shape of the dose curve; as a rule, active = well fitted cell-killing curve with a large enough effect; inconclusive = small, poorly fitted or top-dose-only effect, or effect the other way; inactive = no such curve, though single readings can be large or run the other way.

Assay: Viability qHTS for spleen associated tyrosine kinase inhibitor (SYKi) naive MV4-11 cells (AID 1963823); also: nearly all actives have a fitted effect of over 40% in size
How it was run: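 Seeding of 500 SYKi-naive MV4-11 cells per well onto pre-dispensed compounds preceded a 72 hr incubation at 37 C. Luminescent CellTiter-Glo signal, read after 10 min at room temperature, reflected viable cells.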
Potency is read from the fitted curve at half-maximal effect.

Row | Structure (SMILES) | Potency | viability (% of control)
1 | CCCc1cc(C)n(C)c(=O)c1CN(C)C(=O)c1cc(-c2ccc(N3CCN(C(C)C)CC3)nc2)cc2c1cnn2C(C)C | inactive | 
2 | C/C=C/c1ccc(O[C@@H]2O[C@H](CO)[C@@H](O)[C@H](O)[C@H]2O)c(OC)c1 | inactive | 
3 | COc1cc(/C=C/CO)ccc1O[C@@H]1O[C@H](CO)[C@@H](O)[C@H](O)[C@H]1O | inactive | 
4 | Cn1ccc(NC(=O)c2cc(Oc3ccc(C(=O)N4CCC4)c(F)c3)c3c(c2)OC(C)(C)C3)n1 | inactive | 
5 | COc1ccc(C2=CC(=O)OC2Cc2ccc(O)cc2)c(O)c1 (stereo not given) | inactive | 
6 | CC(=O)C1CCC(=O)N1Cc1ccccc1 (stereo not given) | inactive | 
7 | C[C@@H]1CCC2C(C)(C)[C@H](O)[C@H](O)C[C@]2(C)[C@@]12Cc1c(O)cc3c(c1O2)CN(CCCC(=O)O)C3=O (stereo not given in full) | inactive | 
8 | CC(C)=C1C[C@@]2(C)C(=CC1=O)CC[C@@H](O)[C@@H]2C | inactive | 
9 | COC(=O)c1c(C)cc(OC(=O)c2c(C)cc(OC)cc2OC)cc1O[C@@H]1O[C@H](CO)[C@@H](O)[C@H](O)[C@H]1O | inactive | 
10 | COc1ccccc1CC(C(=O)O)N(C)C(=O)c1ccccc1 (stereo not given) | inactive | 
11 | O=C(O)c1cc2cccc([N+](=O)[O-])c2[nH]1 | inactive | 
12 | CC1CCC2(OC1)OC1CC3C4CCC5C[C@@H](O[C@@H]6O[C@H](CO[C@@H]7OC[C@@H](O)[C@H](O)[C@H]7O)[C@H](O)[C@H](O)[C@H]6O)CC[C@]5(C)C4CC[C@]3(C)C1C2C (stereo not given in full) | inactive | 
13 | C=C(C)[C@@H]1CCC2=CC(=O)C[C@@H](C)[C@]2(C)C1 | inactive | 
14 | C[C@@H]1O[C@@H](O[C@H]2[C@@H]3C=CO[C@@H](O[C@@H]4O[C@H](CO)[C@@H](O)[C@H](O)[C@H]4O)[C@@H]3[C@@]3(CO)O[C@@H]23)[C@H](OC(=O)/C=C/c2ccccc2)[C@H](O)[C@H]1O | inactive | 
15 | Cc1ncc([N+](=O)[O-])n1CC(O)CN1CCOCC1 (stereo not given) | inactive | 
16 | C=C1C(OC(C)=O)CCC2(C)CCC(C(C)(C)O)CC12 (stereo not given) | inactive | 
17 | Nc1c(S(=O)(=O)c2ccccc2)c2nc3ccccc3nc2n1-c1ccc(F)cc1 | inactive | 
18 | C=C1CCC2(OC1)OC1CC3C4CC=C5CC(O)CC(O[C@@H]6OC[C@H](OC(=O)C(O)C(C)CC)[C@H](O)[C@H]6O[C@@H]6O[C@@H](C)[C@H](O)[C@@H](O)[C@H]6O)C5(C)C4CCC3(C)C1C2C (stereo not given in full) |  | 76.1% [at 9.25 µM]

Row | Structure (SMILES) | Potency | viability (% of control)
19 | CC1CCC2C(C)(C)C(O)C(O)CC2(C)C12Cc1c(O)cc(CO)c(C=O)c1O2 (stereo not given) | inactive | 
20 | CC(CC12CCCN1C(=O)C1CCCN1C2=O)OC(N)=O (stereo not given) | inactive | 
21 | C[C@H]1C[C@H]2[C@@H]3CCC4=CC(=O)C=C[C@]4(C)[C@@]3(F)[C@@H](O)C[C@]2(C)[C@@]1(O)C(=O)COP(=O)(O)O | inactive | 
22 | CC1(C)CC(=O)N(CCCCN2CCN(c3ncccn3)CC2)C(=O)C1 | inactive | 
23 | CCCC(=O)c1cc(O)c(O)cc1O | inactive | 
24 | COc1ccc(CNC(=O)c2sc3nc(C)cc(C)c3c2N)cc1 | inactive | 
25 | CC1(CCOC2OC(CO)C(O)C(O)C2O)CCC23OC2(C1)C(O)CC1C(C)(C(=O)O)CCCC13C (stereo not given) | inactive | 
26 | CCOc1ccc(-c2ccc(Cn3c(CC(C)(C)C(=O)O)c(SC(C)(C)C)c4cc(OCc5ccc(C)cn5)ccc43)cc2)cn1 | inactive | 
27 | Cc1c(C(=O)Nc2ccc(N3CCC(N4CCOCC4)CC3)c(C#N)c2)cnn1-c1ccc(Cl)cc1 | 116 nM (active) | 
28 | CC(=O)O[C@@]1(C)C[C@@H](O)[C@]2(O)C=CO[C@@H](O[C@@H]3O[C@H](CO)[C@@H](O)[C@H](O)[C@H]3O)[C@@H]21 | inactive | 
29 | c1ccc2c(Nc3nnc(-c4ccncc4)s3)cccc2c1 | inactive | 
30 | Cc1c(C2=CCN(C(=O)N(C)C(C)C)CC2)nnn1-c1cccnc1F | inactive | 
31 | C=C(COC(=O)CC(C)C)C1Cc2cc(C(C)=O)ccc2O1 (stereo not given) | inactive | 
32 | CC1CCC2C(=CCC(O)C2(C)C)C1(C)Cc1c(O)cc(CO)c(C=O)c1O (stereo not given) | 10100 nM (active) | 
33 | O=C(c1ccc(F)c(F)c1Nc1ccc(I)cc1F)N1CC(O)(C2CCCCN2)C1 (stereo not given) | 184 nM (active) | 
34 | CC1(C)CC2C(O)C3=C(CC(C)(O)C2C1)C(=O)OC3 (stereo not given) | inactive | 
35 | CC(C)=CCC[C@](C)(O[C@@H]1O[C@H](CO)[C@@H](O)[C@H](O)[C@H]1O)[C@H]1CC[C@]2(C)[C@@H]1[C@H](O)CC1[C@@]3(C)CC[C@H](O)C(C)(C)C3[C@@H](O[C@@H]3O[C@H](CO)[C@@H](O)[C@H](O)[C@H]3O[C@@H]3O[C@@H](C)[C@H](O)[C@@H](O)[C@H]3O)C[C@]12C (stereo not given in full) |  | 90.7% [at 9.25 µM]
